Consider 69 molecules from ChEMBL document CHEMBL4888484, “Replenishing the malaria drug discovery pipeline: Screening and hit evaluation of the MMV Hit Generation Library 1 (HGL1) against asexual blood stage Plasmodium falciparum ,using a nano luciferase reporter read-out” (2022).

The whole screen tested about 4,800 compounds, of which about 420 (8.8%) showed an effect of 50% or more. For the sample, strong results were picked, then their nearest neighbours and some compounds at random.

In the assay the test system is Plasmodium falciparum. Briefly: Confirmatory screen in NF54 nanoGlo assay, in single point, at 2uM, 72h. Format: functional, Erythrocyte. The settings on record: timepoint 72 hour.
For the molecule `CN(Cc1ccccc1)C(=O)C[C@H]1CCN(C(=O)c2cnccn2)C1`, the “% Inhibition” value is given as -1%.

With `CC[n+]1c(/C=C/N(C)c2ccccc2)oc2ccccc21`, the “% Inhibition” value is listed as 80%.

Take `Cc1nn(C)cc1S(=O)(=O)N1CCC[C@@H]1CCc1ccccn1`: the “% Inhibition” value is reported as -12%.

As for `Cc1cccc(NC(=O)c2c(C)sc3ncnc(N4CCCCC4)c23)c1C`, the “% Inhibition” value stood at 10%.

As to `CNCCCNC(=O)c1ccc(Br)cc1C`, the “% Inhibition” value is recorded as 5%.

Consider `O=C(Nc1cnc2ccccc2c1)c1ccccc1C(=O)c1ccc(F)cc1`, for which the “% Inhibition” value is 96%.

Regarding `Fc1cccc(-n2nc(-c3ccccc3F)cc2-c2ccccc2F)c1`, the “% Inhibition” value is given as -6%.

Regarding `CC[C@H](O)CN1CCC(Nc2ncnc3cc(Cl)ccc23)CC1`, the “% Inhibition” value is 42%.

In the case of `COc1cc(NC(=O)c2cccc3c(Br)cccc23)ccc1NC(=O)c1ccccc1Cl`, the “% Inhibition” value was 0%.

Turning to `CC(C)N1CCN(C(=O)CN2N=C(c3nc(-c4ccccc4)no3)CCC2=O)CC1`, the “% Inhibition” value is on record as 5%.

For `Cc1cc[n+]2c(-c3ccccc3)cc(-c3ccccc3)nc2c1`, the “% Inhibition” value was 62%.

Turning to `O=C(CCn1nc(-c2ccc3c(c2)OCO3)ccc1=O)NC1CCCCC1`, the “% Inhibition” value was -10%.

With `Cc1ccc(Cc2nn3c(C4CCN(S(C)(=O)=O)CC4)nnc3s2)cc1C`, the “% Inhibition” value was found to be -8%.

With `COc1ccc(N2CCN(c3nccn4nc(-c5cccs5)cc34)CC2)cc1`, the “% Inhibition” value is 6%.

Take `Cc1cc(C)nc(NCCC[C@H]2CCCCO2)n1`: the “% Inhibition” value was -6%.

Consider `Cc1nnc(NC(=O)[C@H](C)c2ccc(-c3ccccc3)c(F)c2)s1`, for which the “% Inhibition” value worked out at -19%.

Consider `COc1ccc(CCNC(=O)c2c(C)noc2-c2ccncc2)cc1OC`, for which the “% Inhibition” value is 1%.

Turning to `CS(=O)(=O)Nc1nc2ccc(NC(=O)c3cc(-c4ccccc4)nc4ccccc34)cc2s1`, the “% Inhibition” value was 0%.

`Cc1ccccc1S(=O)(=O)N1CCN(c2c(C)n(-c3ccccc3)c(=O)n(C)c2=O)CC1`: the “% Inhibition” value was found to be 1%.

For the molecule `CC1(C)C(NCC(O)COc2ccc(F)c(F)c2)[C@@H]2CCC[C@@H]21` (some centres undefined), the “% Inhibition” value was found to be 72%.

Consider `COc1cc(C(=O)NCCN2CCOCC2)cc2occc12`, for which the “% Inhibition” value is -4%.

As to `O=C(Cc1c(Cl)cccc1Cl)N1CC[C@]2(CCOC2)C1`, the “% Inhibition” value is reported as -8%.

For the molecule `COc1ccc(NC(=O)CN2N=C(C(=O)Nc3ccc(F)cc3)CCC2=O)cc1`, the “% Inhibition” value is given as -7%.

In the case of `CC(C)Cn1ncnc1COC(=O)c1cccnc1`, the “% Inhibition” value is given as -1%.

Take `O=S(=O)(c1ccc(Br)cc1)N1CCOC12CCCCC2`: the “% Inhibition” value was -7%.

Regarding `Cc1nn(CCc2nnc(-c3ccc4c(c3)OCO4)o2)c(C)c1Cl`, the “% Inhibition” value is -3%.

Consider `COc1cccc(CNCc2ccccc2)c1OCc1ccccc1Cl`, for which the “% Inhibition” value is recorded as -1%.

For `CCOC(=O)c1cc(F)cc(S(=O)(=O)Nc2ccnc3ncnn23)c1`, the “% Inhibition” value was 34%.

On to `Cc1cc(C(=O)Nc2cc(C)nn2C)nc(N(C)C)n1`, for which the “% Inhibition” value is -1%.

Consider `CCN1C(=O)C(=O)N(CN2CCc3ccccc3C2)C1=O`, for which the “% Inhibition” value is recorded as -4%.

Consider `CN(CCNC(=O)CCc1cn(-c2ccccc2)nc1-c1ccc2c(c1)OCO2)C1CCCCC1`, for which the “% Inhibition” value amounted to 52%.

For `CCN(CC)c1ccc(C(=O)Nc2ccc3nc(N4CCCC4)cc(C)c3c2)cc1`, the “% Inhibition” value stood at 85%.

As for `Cc1cc(C)n(-c2nc(Nc3ccc(Cl)cc3)nc(Nc3ccc(Cl)cc3)n2)n1`, the “% Inhibition” value was 82%.

`CC(C)CNC(=O)N1CCCC[C@H]1c1noc(COc2ccc(F)cc2)n1`: the “% Inhibition” value is -9%.

In the case of `CN1CCC(Nc2ncnc3c2cnn3C)C1c1ccc(Cl)cc1` (centres undefined), the “% Inhibition” value is listed as 4%.

For `O=C(Nc1sc2c(c1C(=O)O)CCC2)c1ccsc1`, the “% Inhibition” value amounted to -3%.

As for `CC(C)(C)CC(=O)Nc1ccc2c(c1)C(N1CCCCC1)=Nc1ccccc1O2`, the “% Inhibition” value was -13%.

Regarding `CN1CCc2ncnc(Nc3ccc4nc(N5CCCC5)sc4c3)c2C1`, the “% Inhibition” value is reported as 2%.

As for `Brc1ccc2c(c1)CN(Cc1c[nH]cn1)CCO2`, the “% Inhibition” value is 4%.

As to `Cc1cc(C)n(-c2nnc(-c3ccccc3)c(-c3ccccc3)n2)n1`, the “% Inhibition” value was 2%.

In the case of `CCC(C)(C)NCC(=O)Nc1cc(F)ccc1F`, the “% Inhibition” value worked out at -13%.

For `Cn1ccc2cccc(NC(=O)N3CC(C)(CO)C3)c21`, the “% Inhibition” value is 1%.

Consider `CCOCCCNC(=O)c1ccc(-c2ccc3c(c2)CCN3C(C)=O)cc1`, for which the “% Inhibition” value is listed as -2%.

`O=C(C1CCCC2CCCCC21)N1CCN(c2ncccn2)CC1` (centres undefined): the “% Inhibition” value was -8%.

Regarding `Cc1ccc(-n2nc(N3CCN(C(=O)Cc4ccc(F)cc4)CC3)ccc2=O)cc1`, the “% Inhibition” value worked out at 4%.

`Cc1ccc(-c2noc(CCC(=O)NC[C@H]3CCCO3)n2)c(=O)n1C(C)C`: the “% Inhibition” value stood at -1%.

For the molecule `CC(C)[C@@H]1CC[C@H](C)C[C@H]1OC(=O)Cn1cc(-c2ccc(Cl)cc2)[n+]2c1CCC2`, the “% Inhibition” value was determined as 84%.

Consider `COc1ccc(-c2[nH]ncc2C(=O)NCC2CCCCC2)cc1OC`, for which the “% Inhibition” value is recorded as 2%.

As to `Cc1ccc(S(=O)(=O)c2c(NS(=O)(=O)c3ccc(F)cc3)n(CCc3ccccc3)c3nc4ccccc4nc23)cc1`, the “% Inhibition” value is recorded as 100%.

Consider `Cc1cc(C)cc(-c2cc3nc(C)cc(N4CCC(C(=O)Nc5ccc(C)c(Cl)c5)CC4)n3n2)c1`, for which the “% Inhibition” value was 0%.

On to `CCc1nn(C)cc1CN(Cc1cccc(O)c1)C1CCC(O)CC1` (centres undefined), for which the “% Inhibition” value is reported as -3%.

As for `CCn1c(=O)c(N2CCN(C(=O)Nc3cccc(C(F)(F)F)c3)CC2)nc2ccccc21`, the “% Inhibition” value is given as -2%.

For `Cc1ccc2c(c1)ncc1c(-c3ccccc3)nn(-c3ccc(F)cc3)c12`, the “% Inhibition” value is -5%.

For the molecule `CNCCc1c(-c2ccccc2)[nH]n(-c2ccccc2)c1=O`, the “% Inhibition” value was determined as 63%.

Regarding `CCOCCCNC/C=C/c1ccccc1`, the “% Inhibition” value is recorded as -5%.

Turning to `O=C(NC1CC1)c1cn(CC2(O)CCN(Cc3ccccc3)CC2)nn1`, the “% Inhibition” value is reported as 0%.

For `CCOC(=O)c1sc(NC)nc1C(F)(F)F`, the “% Inhibition” value worked out at -19%.

As to `Cc1ncsc1C(=O)N1CCC2(CCCCC2)C1`, the “% Inhibition” value is -14%.

For the molecule `Cc1cc([C@H](Nc2ccccn2)c2cccnc2)c(NC(=O)c2ccccc2)s1`, the “% Inhibition” value is recorded as 2%.

As to `CCN1CCC(CCNC(=O)c2cc3c(s2)N(CC)CCCC3)CC1`, the “% Inhibition” value is reported as -7%.

For the molecule `Cc1cc(NS(=O)(=O)c2cccs2)n(-c2ccncc2)n1`, the “% Inhibition” value is listed as 2%.

In the case of `Cc1cccc(CN(Cc2cccc(C)n2)C[C@H]2CCCCO2)n1`, the “% Inhibition” value came out at 90%.

With `CN(C)c1c(F)c(F)c2cc3c(C(C)(C)C)nn(C)c3nc2c1F`, the “% Inhibition” value was determined as 3%.

Consider `Cc1ccccc1S(=O)(=O)c1cc2cc(Br)cc(Br)c2nc1N`, for which the “% Inhibition” value is 0%.

As for `CCN1CCN(c2nc(O)c3c(n2)NC(=O)C[C@H]3c2cccc(F)c2)CC1`, the “% Inhibition” value was -11%.

Regarding `C[C@@H](C(=O)Nc1cccc2ccccc12)c1ccc(-c2ccccc2)c(F)c1`, the “% Inhibition” value is listed as -11%.

Take `CC[C@@H](c1ccncc1)N(C)Cc1cc(-c2ccc(Cl)cc2)no1`: the “% Inhibition” value is reported as -6%.

For `O=c1[nH]nc(-c2ccc3ccccc3c2)c2conc12`, the “% Inhibition” value is on record as 18%.

On to `CN(Cc1ccc(-c2ccccc2)cc1)c1cc([C@H]2C[C@@H](N)C2)nc(N)n1`, for which the “% Inhibition” value is 49%.

One may read the % Inhibition as the drop in the measured response relative to a control, in per cent.
